Laboratory results taken from publication PMC4336329 (PLoS ONE, 2015).
The campaign covered roughly 310,000 compounds. About 14,000 (4.5%) showed an effect of 50% or more. Effects have a minus sign here. Only a selection was taken, and strong results are over-represented in it overall. *1 amine or outer side, *2 acyl side, *3 side chain or, on linkers, in order; H or OH if unused. Where a SMILES comes first, the peptide text is derived from it. Bridges are numbered along the chain shown (N, C = ends). [ ]: non-standard residue; d: D form. ξ: configuration not given here. hSer(Ph(2-I,4-NO2,6-CO)) = O=C([C@H](CCOc1c(I)cc([N+](=O)[O-])cc1C(=O)[*:3])N[*:1])[*:2]; ξD = NC(CC(=O)O)C(=O)O

What follows are compounds tested against human ether-à-go-go-related gene (hERG) potassium channel (human, UniProt Q12809) (assay: primary screen, population patch clamp on CHO cells stably expressing hERG; higher = less effect of the substance).
Chain of human ether-à-go-go-related gene (hERG) potassium channel (Q12809 whole entry, looked up): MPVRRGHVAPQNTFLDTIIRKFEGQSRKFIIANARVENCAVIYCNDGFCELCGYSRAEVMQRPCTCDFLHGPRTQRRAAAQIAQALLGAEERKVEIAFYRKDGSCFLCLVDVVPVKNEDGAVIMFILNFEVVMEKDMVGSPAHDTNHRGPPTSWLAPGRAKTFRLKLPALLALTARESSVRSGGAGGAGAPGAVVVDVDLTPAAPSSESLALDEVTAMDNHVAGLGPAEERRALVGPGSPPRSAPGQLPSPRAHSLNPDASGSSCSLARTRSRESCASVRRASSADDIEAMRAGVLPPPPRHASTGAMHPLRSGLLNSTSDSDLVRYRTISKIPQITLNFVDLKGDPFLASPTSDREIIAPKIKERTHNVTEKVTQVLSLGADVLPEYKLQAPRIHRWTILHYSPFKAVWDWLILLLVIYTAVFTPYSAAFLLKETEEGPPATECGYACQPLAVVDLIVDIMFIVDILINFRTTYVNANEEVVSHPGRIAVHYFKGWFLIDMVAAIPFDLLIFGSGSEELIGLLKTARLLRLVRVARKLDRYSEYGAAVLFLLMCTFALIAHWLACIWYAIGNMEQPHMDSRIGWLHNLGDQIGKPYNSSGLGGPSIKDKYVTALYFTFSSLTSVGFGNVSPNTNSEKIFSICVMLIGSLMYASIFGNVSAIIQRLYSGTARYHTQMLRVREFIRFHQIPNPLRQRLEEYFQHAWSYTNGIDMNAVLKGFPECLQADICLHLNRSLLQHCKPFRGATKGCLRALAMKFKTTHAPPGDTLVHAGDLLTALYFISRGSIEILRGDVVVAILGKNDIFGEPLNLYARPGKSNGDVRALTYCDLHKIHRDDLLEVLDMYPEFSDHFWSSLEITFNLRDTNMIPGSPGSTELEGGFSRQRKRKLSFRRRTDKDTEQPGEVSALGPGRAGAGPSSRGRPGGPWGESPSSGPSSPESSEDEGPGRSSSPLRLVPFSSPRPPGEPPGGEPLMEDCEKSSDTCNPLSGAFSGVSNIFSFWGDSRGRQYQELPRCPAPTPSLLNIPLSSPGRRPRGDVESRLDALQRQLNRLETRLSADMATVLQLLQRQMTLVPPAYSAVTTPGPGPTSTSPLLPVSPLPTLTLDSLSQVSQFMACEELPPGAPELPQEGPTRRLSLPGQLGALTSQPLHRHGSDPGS
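Also: peak tail current of the secondary pulse compared with the same well before compound.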

Row | SMILES | hERG current change (%, negative = inhibition) at 10uM [%]
1 | Cc1ccccc1NC(=O)C(C)O/N=C/c1cccc([N+](=O)[O-])c1 (stereo not shown) | -38.7
2 | O=C(Cn1ccc(C(F)(F)F)n1)Nc1cccc(S(=O)(=O)N2CCCCC2)c1 | -60.5
3 | Cc1ccc(N2CCN(c3ccc(C)cc3)C2c2cccnc2)cc1 | 17.6
4 | COc1ccc(Cn2c(C)nc([N+](=O)[O-])c2SCC(=O)O)cc1[N+](=O)[O-] | 16.5
5 | CCOC(=O)c1csc(NC(=O)CN2CCN(C)CC2)n1 | 19
6 | CCOC(=O)c1oc2ccccc2c1CN1CC(C)OC(C)C1 (stereo not shown) | -0.576
7 | CC(/C=N/Nc1nnc(C)c(=O)[nH]1)=C\c1ccccc1 | -10.5
8 | COc1ccc(NS(=O)(=O)c2cccc(C(=O)N3CCCC3)c2)cc1 | 2.23
9 | CCOc1cc(CNc2ccc3c(c2)CCC3)ccc1OC | -8.96
10 | COc1ccc2c(c1OC)C(=O)OC2Nc1nc(-c2ccccc2)cs1 (stereo not shown) | 8.12
11 | COc1cc(CNC(C)(C)C)cc(Br)c1OCc1cccs1.Cl | -28.7
12 | CCn1ccnc1CN1CCc2c([nH]c3ccccc23)C1CC(C)C (stereo not shown) | -67.9
13 | CNC(=S)N(Cc1cccs1)Cc1cc2ccc(OC)cc2[nH]c1=O | 6.44
14 | N/C(=N\OC(=O)c1ccc(F)cc1)c1ccc(Br)cc1 | 15.4
15 | O=C(COc1ccc(S(=O)(=O)NC2CCCCC2)cc1)NC1CC1 | 3.4
16 | COc1ccc2cc3cc(C(=O)NCc4ccco4)oc3nc2c1 | -9.75
17 | CCOc1ccc(S(=O)(=O)N2CCOCC2)cc1[N+](=O)[O-] | -52.2
18 | O=C(CCNC(=O)c1ccc(Br)cc1)NCc1ccccc1F | -13
19 | Cc1ccccc1CN1CCC(N2CCC(C(=O)NCC3CCCO3)CC2)CC1 (stereo not shown) | -1.07
20 | Cc1ccc(C(=O)N[C@@H](C)CN2C3=NC[C@H](C(C)C)N3C[C@H]2Cc2ccc(O)cc2)cc1Br | -77.7
21 | Cc1ccc(NC(=O)CC2SC(=NC3CCCCC3)NC2=O)cc1 (stereo not shown) | -9.82
22 | CCc1ccc2c(c1)c(N=NC1=NC(=O)CS1)c(O)n2C | 0.556

Row | SMILES | hERG current change (%, negative = inhibition) at 10uM [%]
23 | COc1ccc(CC2(CO)CCN(Cc3ccc(OC(F)(F)F)cc3)CC2)cc1 | -75.1
24 | O=S(=O)(Cc1ccccc1Cl)c1ncn[nH]1 | 14.2
25 | CCOC(=O)C1CCN(Cc2ccc(F)cc2F)CC1 | 6.65
26 | COc1cc(CN2CCN(c3cc(C)ccc3C)CC2)cc([N+](=O)[O-])c1O | 7.26
27 | CNC(=O)CSc1nnc(-c2ccco2)n1-c1cccc(C)c1 | -4.75
28 | COc1ccc(C(CNC(=O)c2ccco2)N2CCCCC2)cc1 (stereo not shown) | -5.74
29 | Cc1cc(=O)oc2c(C)c(OCC(=O)N3CCN(c4ccccc4)CC3)ccc12 | -24.8
30 | O=C(CN1C(=O)c2cccc3cccc(c23)C1=O)N1CCCCC1 | 0.0571
31 | Cc1cc(Br)ccc1NC(=S)N1CCOCC1 | 12.5
32 | CSc1ncccc1C(=O)OCC(=O)N(CC(C)C)C1CCS(=O)(=O)C1 (stereo not shown) | -0.0479
33 | CC(C)CCNC(=O)c1ccc(Cl)c(N)c1 | 18.9
34 | CNCc1c(OCc2ccccc2)ccc2ccccc12.Cl | -34.1
35 | CC1CCN(CCCNC(=O)c2ccc3c(=O)n(Cc4ccc(Cl)cc4)c(=S)[nH]c3c2)CC1 | -68.4
36 | O=C(CSc1nnc(-c2ccc(F)cc2)o1)N1CCN(C(=O)c2ccco2)CC1 | -38.4
37 | O=C(c1cccc(C(F)(F)F)c1)N1CCC(O)(CS(=O)(=O)Cc2ccc(Cl)cc2)CC1 | 17.5
38 | Cn1cnc([N+](=O)[O-])c1SCC(O)CCl (stereo not shown) | 15.9
39 | Cc1cnc(C(=O)Nc2ccc(N3CCN(C(=O)OC(C)(C)C)CC3)cc2)cn1 | 14.1
40 | COc1ccc(N2CCN(C(=O)CSc3nc4c(c(=O)n(C)c(=O)n4C)n3C(C)C)CC2)cc1 | -50.2
41 | O=C(CCc1ccccc1)Nc1ncc([N+](=O)[O-])s1 | 2.96
42 | COc1ccc2oc(=O)c(C(=O)Nc3ccccc3O)cc2c1 | 8.79
43 | C=CCOc1ccccc1CN1CCC(CO)(CCOc2ccccc2)CC1 | -81.9
44 | CCOc1ccc(CCNC(=O)CCC(=O)N2CCSc3ccccc32)cc1OCC | -2.52

Row | SMILES | hERG current change (%, negative = inhibition) at 10uM [%]
45 | COCCNC(=S)N/N=C(\C)c1ccc(C)c([N+](=O)[O-])c1 | -26.6
46 | COc1ccccc1-c1cc2nc(C)c(CCC(=O)NCc3ccco3)c(C)n2n1 | -43.1
47 | CCOC(=O)C1=C(N)OC2=C(C(=O)CCC2)C1c1cccs1 (stereo not shown) | 1.13
48 | Cc1ccc(CC(=O)N2CC(C)OC(C)C2)cc1 (stereo not shown) | 9.85
49 | O=C(Nc1cccnc1)c1cc2cc(Br)ccc2o1 | 8.93
50 | CCn1c(SCc2ccc(C(=O)Nc3nccs3)cc2)nnc1-c1ccc(NC(C)=O)cc1 | 1.21
51 | COc1ccc(N(C)S(=O)(=O)c2cccc(C(=O)NC3CCCCC3C)c2)cc1 (stereo not shown) | -6.33
52 | COc1ccc(C(=O)Nc2ccc(Cl)c(Cl)c2)c(OC)n1 | 14.1
53 | O=S(=O)(c1ccc(Cl)cc1)c1nc(-c2ccccc2F)oc1NCCCN1CCOCC1 | -10.4
54 | CS(=O)(=O)c1ccccc1C(=O)NCCC(c1ccccc1)c1ccccc1 | -51.9
55 | CC1CCCN(CCCNC(=O)c2cc3c(s2)-c2ccccc2OC3)C1 (stereo not shown) | -76.4
56 | O=C(CN1CCN(S(=O)(=O)c2ccc(Cl)s2)CC1)N1CCOCC1 | 14.4
57 | CC(C)CCN1CC(C(=O)N2CCN(c3ccc(F)cc3)CC2)CC1=O (stereo not shown) | -25.4
58 | COCCNc1c2c(nc3c(-c4ccccc4)c(C)nn13)CCC2 | 2.2
59 | COc1cccc(C(=O)NC2CC3CCCC(C2)N3S(=O)(=O)c2ccccc2)c1 (stereo not shown) | -75.8
60 | O=C(CN1C(=O)COCC1=O)N1CCOCC1 | 3.2
61 | O=C(NC1CCCC1)c1cc2c(=O)n3ccccc3nc2s1 | -9.33
62 | COCC(C)NC(=O)CCc1nnc(C2(c3ccc(Cl)cc3)CCC2)o1 (stereo not shown) | 5.14
63 | COC(=O)c1ccc(OC)c(CSc2nnc(COc3ccc(OC)cc3)o2)c1 | -27.1
64 | Cn1ccnc1SCc1ccc([N+](=O)[O-])cc1 | -2.75
65 | CCCCOc1ccc(C(=O)N/C(=C/C=C/c2ccccc2)C(=O)N2CCOCC2)cc1 | -5.66
66 | COc1ccc(C(=O)N/C(=C\c2cccc([N+](=O)[O-])c2)C(=O)Nc2cccc(C(=O)O)c2)cc1 | 5.3

Row | SMILES | hERG current change (%, negative = inhibition) at 10uM [%]
67 | Cc1nc2c3ccccc3nc(SCC(=O)c3ccc(Cl)cc3)n2n1 | 2.48
68 | O=C(CNC(=O)c1ccccc1)OCc1ccc([N+](=O)[O-])cc1 | -33.9
69 | O=C1C2CCCCN2C(=O)N1CCCCN1CCN(c2ccc(F)cc2)CC1 (stereo not shown) | -44
70 | CCOc1ccccc1Nc1nc(N)nc(CN(C)C2CCCCC2)n1 | -76.1
71 | Cc1ccc([N+](=O)[O-])cc1NC(=O)CN1CCCCC1 | -11.7
72 | CC(NCC#Cc1ccccc1)C(O)c1ccccc1.Cl (stereo not shown) | -1.67
73 | CC1(C)Cc2c(cnn2-c2ccccc2)C(NC(=O)CCc2ccncc2)C1 (stereo not shown) | -68.8
74 | CCOc1ccc2[nH]c(=O)c(CN(CCO)C(=O)c3ccccc3F)cc2c1 | -0.495
75 | COc1ccc(-n2cnnc2SC(C)C(=O)Nc2cccc([N+](=O)[O-])c2)cc1 (stereo not shown) | -59.3
76 | C[C@@H]1NC(=O)[C@H](CC(N)=O)NC(=O)c2cc([N+](=O)[O-])cc(I)c2OCC[C@@H](C(=O)NC(CC(=O)O)C(N)=O)NC1=O (stereo partly shown) (NA[hSer(Ph(2-I,4-NO2,6-CO))][ξD]-NH2; lactam N-3) | 6.03
77 | Cc1ccccc1C(=O)NCCCc1ccccc1 | 12.5
78 | Br.CC(C)(C)C(=O)Cn1c(NCCO)nc2ccccc21 | 5.72
79 | COCCn1c(SCC(=O)Nc2ccc3c(c2)CCC3)nc2ccccc2c1=O | 4.46
80 | CCOc1ccc(C(=O)OCC(=O)NC2CCCC2)cc1OCC | 8.34
81 | CCOC(=O)C1=C(CS(=O)(=O)c2ccccc2)NC(=O)NC1c1ccccc1OCC (stereo not shown) | -4.89
82 | COCCCN1C(=O)c2ccc(C(=O)OCC(=O)N(C)c3ccccc3)cc2C1=O | 2.63
83 | CCn1cc(S(=O)(=O)N2CCN(c3ccc(Cl)cc3)CC2)cn1 | 7.96
84 | O=C(CN(Cc1ccccc1)S(=O)(=O)c1ccc(F)cc1)NCc1cccnc1 | -57.8
85 | CCc1cccc(OCCCn2ccnc2)c1.O=C(O)C(=O)O | -25.7
86 | Cc1cc(C(=O)N2CCN(C(=O)c3ccco3)CC2)ccc1[N+](=O)[O-] | -64.7
87 | COc1cc(C(=O)N2CCN(S(=O)(=O)c3ccc(C)cc3)CC2)ccc1OCc1c(C)noc1C | -21
88 | CCC(C(=O)NC(C)(C)C)N(C(=O)Cn1nnc(-c2cccs2)n1)c1cnc2ccccc2c1 (stereo not shown) | -13.3
